Compound activity deposited in PubChem by Broad Institute.
CD40 NFkB inh – inhibitors of CD40-induced NF-kB signaling, primary screen, BL2 cells, luciferase reporter, single point | AID 1053188, 2014 | inhibition, % at 10 µM | actives 0.94% (n = 83,000) | CD40L-induced, 4 h;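 active = mean inhibition of at least 50% with a set share of replicates also reaching that level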;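 also: 0% = neutral control wells and 100% = IKK inhibitor VII at 50 µM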
Numbers without * were called inactive; i = inactive; [ ] = remark or other dose. Shown is part of a subset that was picked to be rich in hits.

SMILES	CD40 NFkB inh
CC(C)NC(=O)N1[C@H](C#N)[C@@H](c2ccc(C#CC3CCCCC3)cc2)[C@@H]1CO	-3.5
Cc1noc(C)c1NC(=O)N1C[C@@H](O)COC[C@@H]2O[C@H](CC(=O)N[C@H]3CCN(Cc4ccccc4)C3)CC[C@H]21	-11.7[25 µM]
CN1c2ccc(-c3cccc(F)c3)cc2[C@H]2[C@H](CCN2C(=O)c2ccc3c(c2)OCO3)[C@H]1CO	26.8[25 µM]
CC(C)(C)C(=O)COC(=O)c1ccc(N)c([N+](=O)[O-])c1	-64.7
O=C(C1CCCC1)N1CC(=O)N2[C@@H](CO)[C@@H](c3ccc(C#CCc4ccccc4)cc3)[C@@H]2C1	54.7*
